Measurements reported in article PMC4552634, “A New Set of Chemical Starting Points with Plasmodium falciparum Transmission-Blocking Potential for Antimalarial Drug Discovery” (PLoS ONE, 2015).
The campaign covered roughly 13,000 compounds. About 3,200 (25%) showed an effect of 50% or more. The list shows a part of the results.

These molecules were tested on P. falciparum stage V gametocytes. Conditions: 48 h, 5 µM; inhibitor.
Parameters: BacTiter-Glo ATP luminescence viability of purified stage V gametocytes in 384-well plates, per cent inhibition versus DMSO

Row | Compound | % Inhibition
1 | Cc1nc(N)nc(N)c1CCCOc1ccccc1Br [TCMDC-138069] | -36.44%
2 | CC[C@H](C)CNC(=O)c1ccnc(-c2cccc(CN(C)C3CCN(C)CC3)c2)c1 [TCMDC-134243] | -9.422%
3 | COc1ccc(CN2CCN(CCCCNC(=O)c3ccc(NC(=O)c4ccc(Cl)cc4)cc3)CC2)c(OC)c1 [TCMDC-138280] | 2.758%
4 | NC(=O)CNC(=O)CCCN=C(N)N [TCMDC-131667] | 20.86%
5 | Oc1ccc2[nH]c(-c3cccs3)nc2c1CN1CCC(N2CCCC2)CC1 [TCMDC-136356] | -12.57%
6 | O=C(/C=C/c1cc(C(F)(F)F)ccc1F)N1CCC(CN2CCC(c3c[nH]c4ccccc34)CC2)CC1 [TCMDC-139857] | -24.43%
7 | Oc1cccc(-c2nc(-c3cccc(I)c3)c(-c3ccc(-c4nc(-c5cccc(O)c5)[nH]c4-c4cccc(I)c4)cc3)[nH]2)c1 [TCMDC-125665] | 42.71%
8 | O=C(NCCc1ccccc1)N(Cc1cccc(-c2ccc(CNCCc3ccccc3)cc2)c1)C1CCN(Cc2ccccc2)CC1 [TCMDC-140617] | 94.88%
9 | CN1CCN(CCCNc2ncc3c(-c4ccc(NC(=O)Nc5cc(C(F)(F)F)ccc5F)c(F)c4)nn(C)c3n2)CC1 [TCMDC-141611] | 81.4%
10 | O=C(/C=C/c1cc(F)cc(C(F)(F)F)c1)N1CCC(CN2CCC(c3c[nH]c4ccccc34)CC2)CC1 [TCMDC-140385] | -12.95%
11 | CC(=NNC(=S)Nc1ccccc1Cl)c1ccccn1 [TCMDC-124278] | 2.359%
12 | Oc1ccc2ccccc2c1CNCC1CCCCC1 [TCMDC-137608] | 2.485%
13 | COc1ccc2nccc([C@@H](O)CN3CCC(NCCOc4ccccc4C(F)(F)F)CC3)c2c1 [TCMDC-140713] | 37.87%
14 | CCOc1ccc(C(=O)N2CCOC(CCN3CCC4(CCc5ccccc54)CC3)(c3ccc(Cl)c(Cl)c3)C2)cc1 (stereo not drawn) [TCMDC-135339] | -28.45%
15 | C=CCn1cc(C2CCN(CCCCNC(=O)c3sc(-c4ccc(C(F)(F)F)cc4)nc3CO)CC2)c2cc(OC)ccc21 [TCMDC-138828] | 92.56%
16 | CC[C@H]1CN2CC[C@@H]1C[C@H]2[C@H](O)c1ccnc2ccc(Cl)cc12 [TCMDC-141353] | -5.728%
17 | CN(C)CCC=C1c2ccccc2Sc2c(O)cc(Cl)cc21 [TCMDC-123466] | -77.93%
18 | CCc1cn2c3c(cc(C(=O)N[C@@H](Cc4ccccc4)[C@H](O)CNCC(C)C)cc13)N(C)S(=O)(=O)CC2 [TCMDC-135804] | 36.82%
19 | CC(=O)Oc1c(Cl)c(C)nc(C)c1-c1ccc(Oc2ccc(OC(F)(F)F)cc2)cc1 [TCMDC-137385] | 74.48%
20 | CN1CCN(Cc2cccc(-c3ccc4c(Nc5ccc(Oc6ccccc6)cc5)ccnc4c3)c2)CC1 [TCMDC-138476] | 95.08%
21 | COc1cc(OC)cc(-c2nn(-c3ccc([N+](=O)[O-])cc3C#N)c(=S)n2Cc2ccco2)c1 [TCMDC-134715] | 75.07%
22 | CC(=O)Nc1ccc(OCCCCCOc2ccc(NC(C)=O)cc2Cl)c(Cl)c1 [TCMDC-137222] | -37.52%
23 | COc1cc(NC(=O)c2cc([N+](=O)[O-])ccc2NC(=O)CNC2CCCCC2C)cc(OC)c1 (centres unmarked) [TCMDC-125301] | -14.04%

Row | Compound | % Inhibition
24 | Clc1cccc(CNc2nc(NCCc3cnc[nH]3)nc(NC3CCCCC3)n2)c1 [TCMDC-139735] | 0.07512%
25 | Brc1ccsc1-c1nc(NCCC(c2ccccc2)c2ccccc2)no1 [TCMDC-134185] | 1.138%
26 | CN(CCCCN)Cc1ccc(-c2ccc(Cl)cc2)cc1 [TCMDC-140123] | 92.64%
27 | COc1ccc(N(c2nc(-c3cc(Cl)ccc3Cl)cs2)C2CCNCC2)cc1 [TCMDC-136654] | 103.4%
28 | CCCCCSc1cc(O)c(C(CNC)C(C)C)cc1OC (centres unmarked) [TCMDC-125495] | -82.86%
29 | C=CC[C@H](NC(=O)c1ccc(NS(=O)(=O)c2ccc3nc(N)[nH]c(=O)c3c2)cc1)C(=O)OCCCC [TCMDC-137699] | 10.92%
30 | NCC1CCCN1Cc1cccc(-c2ccc(-c3nc4ccc(C(F)(F)F)cc4[nH]3)cc2)c1 (centres unmarked) [TCMDC-132996] | 21.42%
31 | Cc1cccc(CCCNC(=O)CN(c2cccc(C(F)(F)F)c2)S(=O)(=O)c2ccc(C(F)(F)F)cc2)c1 [TCMDC-136508] | -41.52%
32 | Cc1cccc2nc(-c3ccc(-c4cccc(CN5CCN(CC6CCCN(C)C6)CC5)c4)s3)[nH]c12.O=C(O)C(F)(F)F (centres unmarked) [TCMDC-133909] | 55.65%
33 | CCOC(=O)C1=C(C)NC2=C(C(=O)CC(C)(C)C2)C1c1ccc(Cl)cc1 (centres unmarked) [TCMDC-123497] | 10%
34 | C[C@@H]([C@@H](CCCCc1ccccc1)C(=O)N[C@H](C(=O)Nc1cccnc1)C(C)(C)C)N(O)C=O [TCMDC-138380] | -15.27%
35 | Cc1cc(N[C@@H](Cc2ccccc2)C(=O)NC2CCCC2)nc(NCCc2ccc(F)cc2)n1 [TCMDC-134784] | 110%
36 | COc1cc(C(=O)NC2CCc3ccccc32)cc(Cl)c1OC (centres unmarked) [TCMDC-124601] | 17.65%
37 | CN(C)CCOc1cc(NC(=O)/C=C/c2cccc3ccccc23)ccc1I [TCMDC-139119] | 42.15%
38 | C=C[C@]1(C)C[C@@H](OC(=O)NC(=O)CCCS(=O)(=O)c2nnc(C)s2)[C@]2(C)[C@H](C)CC[C@]3(CCC(=O)[C@H]32)[C@@H](C)[C@@H]1O [TCMDC-140927] | 24.97%
39 | O=C(/C=C/c1ccc(Cl)c(Cl)c1)NCCCCCN1CCCC(CCCNC(=O)Nc2ccc(C(F)(F)F)cc2)C1 (centres unmarked) [TCMDC-139517] | 56.6%
40 | CCCCCc1cc(O)c2c(c1)OC(C)(C)CC2C1=CCN(Cc2cnc3ccccc3c2)CC1 (centres unmarked) [TCMDC-131418] | -11.08%
41 | Cc1ccc(-c2cc(C(=O)Nc3ccc(S(=O)(=O)N(C)Cc4ccccc4)cc3)[nH]n2)c(O)c1 [TCMDC-125181] | -25.99%
42 | Cc1cccc2c(C(=O)NC3CCN(Cc4ccccc4)CC3)cc(-c3cccnc3)nc12 [TCMDC-124900] | 15.64%
43 | COc1cc2nc(NCC3CCCO3)n3nc(-c4ccccc4)nc3c2cc1OC (centres unmarked) [TCMDC-125295] | -4.624%
44 | CN(C)CCCN1CCN(C(=O)c2cc3cc(-c4ccccc4)ccc3n2S(=O)(=O)c2ccccc2)CC1 [TCMDC-139103] | 17.27%
45 | CCOc1cc(/C=N/Nc2nc3ccccc3[nH]2)ccc1OCc1ccc([N+](=O)[O-])cc1 [TCMDC-124191] | -53.42%
46 | O=C(NCCCCN1CCC(c2ccc3c(c2OCCN2CCCC2)CCCC3)CC1)c1ccc(-c2ccc(C(F)(F)F)cc2)cc1 [TCMDC-138768] | 107.4%

Row | Compound | % Inhibition
47 | FC(F)(F)COc1ccc(CCNCCCCNCCc2ccc(OCC(F)(F)F)c3ccccc23)c2ccccc12 [TCMDC-137282] | 101.8%
48 | CS(=O)(=O)N1CC2(CCN(CCC(NC(=O)/C=C/c3ccccc3)c3ccc(Cl)c(Cl)c3)CC2)c2ccccc21 (centres unmarked) [TCMDC-141763] | 8.889%
49 | COc1cccc(-c2ccc3c(-c4cccc(S(C)(=O)=O)c4)cnc(N)c3c2)c1 [TCMDC-134495] | 30.55%
50 | CCOc1ccc(-c2cc3nc(C4CCNCC4)c(C(=O)Nc4ccc(C)cc4Cl)cn3n2)cc1 [TCMDC-125296] | 121.3%
51 | O=C(Cc1cccc(Cl)c1)Nc1cccc(-c2c[nH]c3nc(Nc4ccccc4)ncc23)c1 [TCMDC-134679] | 29.34%
52 | CC(C)CNC(=O)c1ccc(-c2cccc(CN3CCC(N4CCCC4)CC3)c2)nc1 [TCMDC-134223] | 24.52%
53 | COc1cc(-c2[nH]c(-c3ccc(OCCN(C)C)cc3)cc2-c2ccncc2)ccc1Cl [TCMDC-141225] | -13.45%
54 | Fc1ccc2nc(-c3ccc(-c4cccc(CN5CCN(CCN6CCOCC6)CC5)c4)cc3)[nH]c2c1 [TCMDC-133936] | -11.53%
55 | Cc1nc(N)nc(N)c1OCCCCCCOc1ccccc1 [TCMDC-131354] | -4.555%
56 | Cc1cccc2[nH]c(-c3ccc(-c4ccc(CNC(C)C)cc4)cc3)nc12 [TCMDC-132744] | -47.89%
57 | Cc1ccc(N/C(N)=N/c2ncccc2OCc2c(F)cccc2Cl)cc1 [TCMDC-138944] | 83.96%
58 | COc1ccccc1CNC(=O)c1cc(Br)cc(N2CCN(c3ccncc3)CC2)c1 [TCMDC-135151] | 104.3%
59 | Cc1cc(Nc2ncc(Cl)c(Nc3ccccc3C(N)=O)n2)n[nH]1 [TCMDC-134170] | -34.04%
60 | O=S(=O)(Nc1ccc(CCN2CCC(N3CCCCC3)CC2)cc1)c1cccc2cccnc12 [TCMDC-134081] | 43.01%
61 | O=S(=O)(c1ccc(NC(=S)NN=Cc2ccccn2)cc1)N1CCCCC1 [TCMDC-125787] | 60.8%
62 | COc1ccc(Br)cc1C1C2C(=O)N(c3ccc(Br)cc3)C(=O)C2C2(C(=O)O)CC(OCc3ccccc3)CN12 (stereo not drawn) [TCMDC-139264] | 14.59%
63 | Clc1ccc(CNc2nc(NCCc3cnc[nH]3)nc(NC3CCCCC3)n2)cc1 [TCMDC-139734] | -12.92%
64 | CNC(=O)COC(=O)c1c2c(nc3ccccc13)C(=Cc1ccc3c(c1)OCO3)CCC2 [TCMDC-123900] | 4.246%
65 | Cc1cc(NC(=O)Nc2ccc(C(C)C)cc2)c2ccccc2n1 [TCMDC-139826] | 6.688%
66 | CS(=O)(=O)c1cccc(-c2cnc3[nH]cc(-c4ccc(CCC(=O)O)cc4)c3c2)c1 [TCMDC-136223] | 14.42%
67 | Cc1ccccc1C1CCN(C2CCC(NC(=O)c3cc4cc(Cl)ccc4o3)CC2)CC1 (centres unmarked) [TCMDC-134102] | -69.82%
68 | Cn1cnc2c(Nc3ccncc3)nc(-c3ccc(OC(F)(F)F)cc3)nc21 [TCMDC-141276] | -18.84%
